High-throughput results: PubChem, National Center for Advancing Translational Sciences (NCATS)
Rows were chosen to be rich in hits. Some 8.3% of all compounds tested hit in one or more screens of this group.
RORg inh: blocks mouse ROR gamma transcriptional activity; AID 2551; P51450; 310,000 tested, 5.4% active; Potency, µM (top dose mostly 53.6 µM), for the others: at the top dose activity change, negative = inhibition, most hits filed as inhibitors; Drosophila S2 Gal4-RORgamma UAS-luciferase reporter, 20 h; note: potency is the fitted concentration of half-maximal effect; % is set by controls: 0 for no effect and ±100 for the full control effect; nearly all actives have a fitted effect of over 60% in size
Target sequence (P51450 whole entry, looked up, the tested form may be a part): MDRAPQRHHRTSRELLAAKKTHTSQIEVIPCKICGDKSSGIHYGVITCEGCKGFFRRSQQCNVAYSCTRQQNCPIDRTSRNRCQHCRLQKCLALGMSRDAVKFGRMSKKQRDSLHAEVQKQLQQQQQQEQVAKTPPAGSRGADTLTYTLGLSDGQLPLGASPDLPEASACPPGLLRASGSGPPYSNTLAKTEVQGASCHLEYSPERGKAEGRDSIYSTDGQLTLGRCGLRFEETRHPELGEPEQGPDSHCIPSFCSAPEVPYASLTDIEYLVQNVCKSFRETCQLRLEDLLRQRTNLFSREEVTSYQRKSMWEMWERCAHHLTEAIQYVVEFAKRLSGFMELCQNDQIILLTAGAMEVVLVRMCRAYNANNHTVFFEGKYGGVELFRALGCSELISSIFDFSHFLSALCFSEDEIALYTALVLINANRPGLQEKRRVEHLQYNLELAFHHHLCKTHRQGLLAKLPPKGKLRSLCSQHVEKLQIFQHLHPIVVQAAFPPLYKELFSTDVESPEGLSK
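Read-out: Photinus luciferase luminescence; inhibitors lower reporter signal. Insect Schneider cells with Gal4-ROR gamma fusion under metallothionein promoter, UAS reporter; 700 uM final copper sulfate induction, 20 hr, ambient temperature.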
Giardia kill: kills Giardia lamblia | Giardia lamblia trophozoite viability | activity change, % at 7.66 µM, hits read low | 340,000 tested, 0.15% active | AID 540267; in the data active = activity change below about -80%; inconclusive = between about -30% and that limit;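 note: parasites exposed to compound for two days anaerobically before the ATP read; % is set by controls: 0 for no effect and ±100 for the full control effect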
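Anaerobic 48 hrs incubation at 37 deg C of 100 trophozoites/well with test compounds; ATPLite 1-Step luminescence, 15-30 min RT, reports cellular ATP as viability.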
MCF10A rerep: induces DNA re-replication in MCF 10a normal breast cells. AID 624296. Potency, µM (titrated, usually from 46.1 µM), for inactives: top-dose activity, positive = re-replication, most hits filed as activators. 350,000 tested, 2.9% active. MCF 10A DNA re-replication, Hoechst nuclear intensity, 48 h; note: potency is the fitted concentration of half-maximal effect; % of control where 0% means no effect; nearly all actives have a fitted effect of over 50% in size
Gal4-VP16 FLuc: Gal4-VP16 reporter inhibition counter-screen; Drosophila S2 Gal4-VP16 UAS-luciferase, luminescence, 20 h; Potency, µM (doses to about 53.6 µM), for inactives: at the top dose activity, negative = inhibition, hits mostly inhibitors; 310,000 tested, 3.5% active; AID 2546;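 note: Gal4-VP16 expression switched on by copper sulfate through the metallothionein promoter; potency is the fitted concentration of half-maximal effect; % is set by controls: 0 for no effect and ±100 for the full control effect; nearly all actives have a fitted effect of over 50% in size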
SW480 rerep: inducers of DNA re-replication in SW480 colon cancer cells; AID 624297; Potency, µM (top dose mostly 46.1 µM), for the others: at the highest dose re-replication activation, usual class: activators; 340,000 tested, 1.8% active; SW480 DNA re-replication, Hoechst DNA content imaging, 48 h; note: potency is the fitted concentration of half-maximal effect; % of control where 0% means no effect; nearly all actives have a fitted effect of over 55% in size
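Readout is total intensity of Hoechst-stained nuclei, excited at 405 nm and collected at 500-530 nm. Compound treatment lasted 48 hr at 37 C in 5% CO2 before staining.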
Chronic BCR inh: chronic active BCR signaling inhibition; ABC-DLBCL IkBa-CBG/CBR reporter, luminescence ratio, 4 h; Potency, µM (doses to about 46.1 µM), without a hit: top-dose activity change, negative = inhibition, usual class: inhibitors; 340,000 tested, 0.05% active; AID 493014; active = well fitted inhibition curve with a large enough effect in the signal ratio, with a control signal flat, not every such curve was filed as active; inconclusive = small, poorly fitted or top-dose-only effect, or effect the other way, or a change in a side signal; the % refers to the signal ratio;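 note: potency is the fitted concentration of half-maximal effect; plate controls were basal doxycycline-induced cells for no effect and cells given 10 µM MG132 for full effect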
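Compounds up to 46 uM were incubated four hours with TMD8 cells whose green CBG68 luciferase is fused to IkappaBalpha; red CBR luminescence normalised the signal, and concentration-effect curves were fitted to fusion, red and ratio data.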
The depositor's hits bear a star; ? = inconclusive; nt = no result shown; [ ] = dose if it differs, or a comment. Unless noted, calls come from the whole dose curve; as a rule, active = well fitted curve in the direction sought with a large enough effect; inconclusive = small, poorly fitted or top-dose-only effect, or another doubt; inactive = no such curve, though single readings can be large; an effect the other way counts as inactive or inconclusive.

SMILES	RORg inh	Giardia kill	MCF10A rerep	Gal4-VP16 FLuc	SW480 rerep	Chronic BCR inh
CCOC(=O)/C(C#N)=C\c1cn(C)c2ccccc12	10.9%	13.5	-0.2%[9.22 µM]	-21.2%	21.1%	6.5%
CC(=O)N1c2ccc(S(=O)(=O)NCC3CCC(C(=O)N4CCC(C)CC4)CC3)cc2CC1C (stereo not drawn)	12.4%	27.2	0.2%	-6.7%	-2.9%	8.9%
CC(=O)c1cccc(NC(=S)Nc2ccn(Cc3cccc4ccccc34)n2)c1	2.82µM*	-3.1	0.5%	5.01µM*	-9.3%	-4.9%
Cc1cccc(CSC2=NCCN2C(=O)c2ccc(S(=O)(=O)N(C)C)cc2)c1	32.8%	3.7	2.6%	5.9%	29.1µM*	7.6%
O=C(NCCNC(=O)c1cnccn1)c1ccc(Cl)c(Cl)c1	7.3%	4.5	-1.3%	8.7%	-5.7%	-0.9%
CCN(CC)CCNc1nc(C(F)(F)F)nc2c1nnn2Cc1ccccc1	nt	-5.1	6.3%	nt	3.4%	3.0%
CCC1Cc2cc(O)ccc2C2=C1c1ccc(O)cc1CC2CC (stereo not drawn)	?	nt	nt	12.6µM*	nt	nt
CC1=CC(C)(C)N(S(=O)(=O)c2ccc(C)cc2)c2cc(C)ccc21	?	12.7	?	?	7.31µM*	?
COc1cccc(NC(=O)CSC2=C(C#N)C(c3ccco3)C3=C(CCCC3=O)N2)c1 (stereo not drawn)	7.9%	5.8	25.1µM*	-7.0%	12.6µM*	?
CCOC(=O)CC(=O)Nc1ccc(Br)cc1C(=O)O	1.58µM*	0.1	6.3%	-19.0%	-2.7%	?
COc1ccccc1OCC(=O)NNC(=O)c1cnccn1	11.2µM*	13.6	0.1%	-2.9%	-5.2%[9.22 µM]	0.7%
CCOc1ccc2nc(N(Cc3ccccc3)C(=O)CCNC(C)=O)sc2c1	?	-23.4	5.3%	14.8%	-11.1%	?
COc1ccc(CNC(=O)CN2C(=O)COc3ccccc32)c(OC)c1	nt	nt	nt	nt	nt	-7.9%
COc1cc2c(c(OC)c1OC)C(=O)C(=Cc1ccccc1)O2	nt	8.1	?	nt	-0.3%	nt
COc1cc2c(cc1OC)C(COc1cccc(C(F)(F)F)c1)NCC2 (stereo not drawn)	1.1%	-1.9	?	-2.4%	-2.4%	-10.8%
CC(C)NS(=O)(=O)c1ccc(NC(=O)C(C)Oc2ccc(C(=O)c3ccccc3)cc2)cc1 (stereo not drawn)	?	-8.5	?	7.08µM*	?	?
CCCCCCSc1cc(-c2nc3cnccn3c2NCCCC)ccc1OC	nt	-11.0	14.6µM*	nt	?	-1.3%
Cc1ccc(/C=C/c2nc3ccccc3s2)s1	?	?	?	10µM*	10.6%	?
Nc1nc(N)nc(-c2cccc(Cl)c2Cl)n1	nt	3.0	13.7%	nt	-8.1%	?
CN(Cc1ccccc1)C(=O)COc1cc(Cl)ccc1Cl	30.7%	21.7	1.1%	18.3%	-16.7%	4.7%
CCOC(=O)c1sc(NC(=O)c2cc3c(s2)CCC(C)C3)nc1C (stereo not drawn)	0.251µM*	-10.8	4.9%	0.3%	2.7%	?
Cc1cc2nc(-c3ccc[nH]c3=O)n(Cc3ccc(F)cc3)c2cc1C	8.9%	5.0	3.5%	-11.4%	9.9%	?
C/C(=N/NC(=O)CC1N=C(Cc2ccccc2)NNC1=O)c1cccnc1 (stereo not drawn)	16.6%	0.9	-1.0%	4.3%	0.4%	-0.1%
CC1CN(C(=O)Cn2cc(S(=O)(=O)CC(=O)N3CCOCC3)c3ccccc32)CC(C)O1 (stereo not drawn)	-6.0%	21.5	0.6%	3.6%	?	0.3%
N#Cc1c(NCCCO)nc(-c2ccco2)c2c1CCCC2	?	-13.1	18.4µM*	?	5.8µM*	22.5%
CSCCC(NC(=O)c1ccccc1Cl)C(=O)OCC(=O)N1CCCC1=O (stereo not drawn)	nt	-7.3	1.5%	nt	-1.6%	6.6%
O=S(=O)(NCc1ccccn1)c1cccc2nsnc12	7.94µM*	11.1	-1.1%	?	0.2%	9.4%
O=S(=O)(NCc1ccccn1)c1ccccc1	-31.6%	-2.2	-1.6%	-1.9%	-10.0%	7.5%
